Here are results for five molecules from PubChem BioAssay.

Assay [1] can be described thus: A549 cell viability effects, profiling panel, calcein-AM fluorescence, 48 h, basal (AID 1162). Also: test concentration not given here. Conditions: higher = more signal.
Assay [2] can be described thus: adipocyte viability effects, profiling panel, cell-based, 3T3-L1 adipocytes, calcein-AM fluorescence, 48 h, basal (AID 1163). Also: test concentration not given here. As to conditions: 3T3-L1 adipocytes viability, higher = more signal.
Assay [3] can be described thus: HepG2 cell viability effects, profiling panel, calcein-AM fluorescence, 48 h, basal (AID 1164). Also: test concentration not given here. As to conditions: higher = more signal.
Assay [4] can be described thus: MM1S cell viability effects, profiling panel, calcein-AM fluorescence, 48 h, basal (AID 1165).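 Also: viability of MM1S multiple myeloma cells under basal unstimulated conditions; test concentration not given here.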 As to conditions: higher = more signal.
Assay [5] in a line: basal RPMI8226 viability, no added stimulus, profiling panel, cell-based, calcein-AM fluorescence, 48 h, PK04 Diversity Set (AID 1166).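 Also: cells grown under basal conditions without added stimulus; test concentration not given here.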 Conditions: RPMI8226 myeloma viability, higher = more signal.
Assay [6] can be described thus: basal HepG2 mitochondrial membrane potential changes, profiling panel, cell-based, JC-1 fluorescence, 24 h, 100 nL compound (AID 1167). Also: test concentration not given here. As to conditions: higher = more signal.
Assay [7] in a line: basal 3T3-L1 adipocyte mitochondrial potential changes, profiling panel, cell-based, JC-1 fluorescence, 3T3-L1 adipocytes, 24 h, 100 nL compound (AID 1168). Also: test concentration not given here. Conditions: JC-1 mitochondrial fluorescence, higher = more signal, called active from +8 up or from −8 down.
The nature of assay [8]: basal RPMI8226 mitochondrial membrane potential changes, profiling panel, cell-based, JC-1 fluorescence, 24 h, 100 nL compound (AID 1169). Also: test concentration not given here. As to conditions: RPMI8226 myeloma, JC-1 mitochondrial potential fluorescence, higher = more signal.
A short description of assay [9]: basal MM1S mitochondrial membrane potential changes, profiling panel, cell-based, JC-1 fluorescence, 24 h, 100 nL compound (AID 1170). Also: test concentration not given here. As to conditions: higher = more signal.
The nature of assay [10]: A549 lung cancer cell viability effects, profiling panel, resazurin fluorescence, 24 h, PK04 Diversity Set (AID 1171). Also: test concentration not given here. Conditions: higher = more signal, called active from +8 up or from −8 down.
Assay [11] in a line: HepG2 liver cancer cell viability effects, profiling panel, resazurin fluorescence, 24 h, PK04 Diversity Set (AID 1172). Also: test concentration not given here. As to conditions: higher = more signal.
Assay [12] is described as follows: basal S. cerevisiae growth modulation, no modifier, primary screen, OD600, strain BY4716, 24 h, basal condition (AID 1173). Conditions: OD600, 24 h, higher = more signal, called active from +8 up or from −8 down.
Assay [13] in a line: MM1S myeloma cell viability, profiling panel, resazurin fluorescence, basal, 24 h, PK04 Diversity Set (AID 1174). Also: test concentration not given here. Conditions: higher = more signal, called active from +8 up or from −8 down.
The target in assay [14] is Dihydroorotate dehydrogenase (quinone), mitochondrial (Plasmodium falciparum (isolate 3D7)) (UniProt Q08210). Kind of assay: PfDHODH enzyme inhibitors, primary screen, biochemical, C-terminal His tag, absorbance 600 nm (AID 1175).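 Also: recombinant parasite enzyme with a five histidine tag at its C terminus; test concentration not given here.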 As to conditions: DCIP absorbance 600 nm, higher = more signal, called active from +8 up or from −8 down.
Sequence of Dihydroorotate dehydrogenase (quinone), mitochondrial (Plasmodium falciparum (isolate 3D7)) (Q08210 whole entry, looked up): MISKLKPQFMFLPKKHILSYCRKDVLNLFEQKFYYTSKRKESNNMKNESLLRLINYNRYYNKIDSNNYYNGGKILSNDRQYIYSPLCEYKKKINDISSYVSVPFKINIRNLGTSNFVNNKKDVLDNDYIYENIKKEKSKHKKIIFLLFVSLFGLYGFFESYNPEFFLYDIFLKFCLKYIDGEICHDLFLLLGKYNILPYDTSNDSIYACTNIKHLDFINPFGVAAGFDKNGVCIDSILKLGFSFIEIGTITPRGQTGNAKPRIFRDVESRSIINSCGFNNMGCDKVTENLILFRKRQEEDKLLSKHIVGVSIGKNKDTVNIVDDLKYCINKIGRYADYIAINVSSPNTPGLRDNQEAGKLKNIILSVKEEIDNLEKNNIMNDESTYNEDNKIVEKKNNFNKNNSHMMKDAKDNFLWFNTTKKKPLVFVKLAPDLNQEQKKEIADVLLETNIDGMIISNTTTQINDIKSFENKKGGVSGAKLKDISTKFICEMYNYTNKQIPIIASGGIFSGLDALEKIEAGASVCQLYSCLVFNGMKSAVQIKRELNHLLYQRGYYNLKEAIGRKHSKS
Assay [15] can be described thus: P. aeruginosa biofilm formation inhibitors, primary screen, strain PAO1, LB-PBS medium, absorbance 600 nm (AID 1176). Also: test concentration not given here. As to conditions: P. aeruginosa PAO1 growth/biofilm, A600, 12 h; higher = more signal.
A short description of assay [16]: S. cerevisiae RM11-1a growth modifiers, primary screen, strain RM11-1a, OD600, basal, 24 h (AID 1177).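 Also: cultures grown under basal conditions with no added stressor; test concentration not given here.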 As to conditions: OD600, 24 h, higher = more signal, called active from +8 up or from −8 down.
A short description of assay [17]: E. coli acrAB mutant growth effects, primary screen, E. coli filamentation inducers, strain DRC39, OD650, 24 h (AID 1178).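 Also: growth measured as culture turbidity by optical density at 650 nm; test concentration not given here.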 As to conditions: higher = more signal, called active from +8 up or from −8 down.
Assay [18] can be described thus: E. coli acrAB mutant growth effects, primary screen, E. coli filamentation inducers, strain DRC39, OD650, 48 h (AID 1179).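 Also: screen aims at cell division blockers that make cells filament.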 As to conditions: E. coli DRC39 delta-acrAB growth, higher = more signal, called active from +8 up or from −8 down.
Assay [19] in a line: RPMI8226 myeloma cell viability, profiling panel, resazurin fluorescence, basal, 24 h, PK04 Diversity Set (AID 1180).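 Also: RPMI8826 multiple myeloma cell line at 5000 cells per well; test concentration not given here.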 As to conditions: higher = more signal.
Assay [20] concerns the target E3 ubiquitin-protein ligase XIAP (Homo sapiens) (UniProt P98170). In words: XIAP binders, primary screen, biophysical, small-molecule microarray, fluorescence 635 nm (AID 1181).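 Also: score merges 667 nm emission and signal to noise over triplicate slides.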 Conditions: small-molecule microarray binding, higher = more signal.

Structures are written as SMILES. Activity calls are given as the source filed them. Unless noted, no rule for the calls is given here.

Sequence of E3 ubiquitin-protein ligase XIAP (Homo sapiens) (P98170 whole entry, looked up): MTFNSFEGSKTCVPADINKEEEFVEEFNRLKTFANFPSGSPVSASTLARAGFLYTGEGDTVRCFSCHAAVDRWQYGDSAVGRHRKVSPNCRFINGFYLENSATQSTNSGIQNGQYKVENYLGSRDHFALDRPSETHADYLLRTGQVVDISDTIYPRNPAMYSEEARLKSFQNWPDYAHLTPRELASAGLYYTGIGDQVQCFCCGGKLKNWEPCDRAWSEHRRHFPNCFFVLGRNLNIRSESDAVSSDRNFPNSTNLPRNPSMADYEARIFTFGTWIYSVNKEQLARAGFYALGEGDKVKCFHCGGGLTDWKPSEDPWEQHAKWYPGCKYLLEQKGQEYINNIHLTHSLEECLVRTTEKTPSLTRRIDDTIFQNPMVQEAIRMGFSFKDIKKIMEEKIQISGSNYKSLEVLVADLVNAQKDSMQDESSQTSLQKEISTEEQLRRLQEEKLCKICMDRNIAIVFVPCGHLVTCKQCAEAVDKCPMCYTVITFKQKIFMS

As for `CCOC(=O)C1=CC[C@@H](c2ccccc2)N(S(=O)(=O)c2ccc(C)cc2)[C@H]1c1ccccc1`, the z-score in [1] was -0.84; in assay [2], -1.5; in assay [3], -0.634; in assay [4] it was -1.79; in assay [5], 0.229; in [6], 1.61. In addition, the z-score in assay [7] was -1.29 (inactive); in assay [8], -1.04; in [9], -0.0355; in assay [10] it was 1.44 (inactive); in [11], -0.356; in assay [12], 1.92 (inactive). The z-score in assay [13] is -0.564 (inactive); in [15], 0.85 (inactive); in assay [16], 1.75 (inactive); in assay [17], -0.544 (inactive); in [18], -0.244 (inactive); in assay [19], -1.33. Besides, the composite z-score is 1.03 (inactive) in assay [14] and 0.0512 in assay [20].

`COc1ccc([Si](C)(C)[C@@H]2[C@@H](CCO)O[C@]3(C(=O)N(Cc4ccccc4)c4ccc(N5C(=O)c6cccc7cccc5c67)cc43)[C@H]2C)cc1`: the z-score in assay [1] is -0.768; in assay [2], -0.384; in assay [3], -0.916; in [4], -0.61; in assay [5], -2.73; in [6], -0.555. Also, the z-score in assay [7] is 0.943 (inactive); in assay [8], -0.751; in assay [9], -1.3; in assay [10], -0.149 (inactive); in assay [11], -0.0019; in [12] it was 0.282 (inactive). The z-score in assay [13] is 0.274 (inactive); in [15], 2.24 (inactive); in [16], 4.59 (inactive); in assay [17], 2.16 (inactive); in [18], 1.45 (inactive); in assay [19] it was -0.298. The values for the composite z-score in [14] and in assay [20] were -0.488 (inactive) and -0.152, respectively.

On to `COCCCNC(=O)[C@@H]1c2ccccc2C(=O)N(C(C)C)[C@H]1c1ccc(CO)cc1`, for which the z-score in [1] is 0.0112; in assay [2] it was 0.534; in assay [3], -0.244; in [4], -0.288; in assay [5], -0.0405; in [6], -0.106. The z-score is -0.409 (inactive) in assay [7]; -0.0966 in [8]; 0.942 in [9]; 0.167 (inactive) in [10]; -0.388 in assay [11]; 0.214 (inactive) in assay [12]. Besides, the z-score in assay [13] was 0.054 (inactive); in [15] it was 0.168 (inactive); in [16] it was 1.03 (inactive); in [17], 0.0099 (inactive); in [18], -0.525 (inactive); in assay [19], -0.0303. In addition, the composite z-score in assay [14] was 0.367 (inactive); in assay [20], -0.127.

Consider `COC(=O)[C@@]1(Cc2ccc(OC)cc2)[C@H]2c3cc(C(=O)N4CCCC4)n(CCO)c3C[C@H]2CN1C(=O)c1ccccc1`, for which the z-score in assay [1] was -0.832; in [2] it was 0.929; in assay [3] it was 0.519; in [4] it was -1.25; in assay [5], -0.974; in [6], 1.59. Also, the z-score in [7] was -1.55 (inactive); in assay [8], 0.506; in [9] it was -1.35; in [10], -1.07 (inactive); in assay [11], -1.39; in assay [12], 0.91 (inactive). Further, the z-score in assay [13] is -2.2 (inactive); in assay [15], 0.632 (inactive); in [16], 0.941 (inactive); in [17] it was -0.614 (inactive); in assay [18], -1.21 (inactive); in assay [19], -0.861. Moreover, the composite z-score is -0.203 (inactive) in assay [14] and 0.311 in [20].

`[N-]=[N+]=NCc1ccccc1[C@H]1OC(c2ccc(OCCCO)cc2)=N[C@@]1(Cc1ccccc1N=[N+]=[N-])C(=O)NCC(O)CO` (stereo not given in full): the z-score was -0.471 in assay [1]; 0.517 in assay [2]; -0.353 in assay [3]; -3.22 in assay [4]; -3.36 in assay [5]; -0.504 in assay [6]. The z-score in assay [7] is -0.618 (inactive); in [8], -0.962; in assay [9] it was -0.934; in [10], 0.286 (inactive); in [11], -0.144; in assay [12], -1.39 (inactive). Further, the z-score was -0.898 (inactive) in assay [13]; 0.758 (inactive) in assay [15]; 0.313 (inactive) in assay [16]; -0.0245 (inactive) in assay [17]; -0.188 (inactive) in [18]; -1.06 in [19]. Moreover, the composite z-score in assay [14] is -0.407 (inactive); in assay [20], 0.133.
